PubChem BioAssay (NCATS)
Inconclusive results are not listed. Activity calls are given as the source filed them. Unless noted, the call rests on the fitted dose curve; in most records, active means well fitted curve in either direction with a large enough effect (not every such curve was filed as active); inconclusive means small, poorly fitted or top-dose-only effect, or another doubt; inactive means flat fitted curve, though single readings scatter.

Target: Mitogen-activated protein kinase 10 (Mus musculus) (UniProt Q61831)
Assay: JNK3 AlphaScreen Assay (AID 530);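 further: kinase came from lysate of stimulated human HepG2 cells; signal reports phosphorylation of biotinylated GST-cJun 1-79 at Ser73 with 10 µM ATP; on the % scale 0 is the no-effect control and ±100 the full control effect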
Conditions: JNK3 lysate, c-Jun phosphorylation; series mostly up to 57.1 µM; activity change, negative = inhibition: at the top concentration
How it was run: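 Kinase buffer: 20 mM Tris-HCl pH 7.6, 10 mM MgCl2, 1 mM DTT, 0.1 mM Na3VO4, 0.01% Tween-20; ATP 10 uM. Substrate biotin-GST-cJun(1-79), enzyme from activated HepG2 lysates. Detection by Ser73 phospho-antibody AlphaScreen.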

Activity change, negative = inhibition, inactive:
COC(=O)CCCCCN1C(=O)NC(c2ccc(-c3ccccc3)cc2)C(C(=O)OCc2ccccc2)=C1C (configuration not stated) -0.45%, CC(=O)N1C2(C=CC1(C)C(=O)NCc1ccc(C)o1)CCCCC2 (configuration not stated) -14.2%, C=C(CC1([C@@H](NP(=O)(c2ccccc2)c2ccccc2)[C@H]2C[C@@H]2CCCC)CC1)c1ccccc1 22.5%, CC(=O)N1[C@H](Cc2ccccc2)C=C[C@]1(C)C(=O)O 2.46%, COC(=O)c1ccc(C(NC(=O)OCc2ccccc2)/C(=C/[C@@H](C)C(=O)NCc2nc3ccccc3s2)c2cccnc2)cc1 (some centres not stated) -6.91%, CNC(=O)C1(C)C=CCN1C(=O)OC (configuration not stated) 1.7%, COC(=O)[C@@]1(Cc2ccccc2)C=C[C@@H](C)N1C(=O)c1ccccc1 -8.52%, COC(=O)[C@@]1(Cc2ccc(OC)cc2)[C@@H]2[C@@H](CC(=O)[C@H]2CC(=O)C(=O)N(C)C)CN1C(=O)c1ccccc1 3.14%, COC(=O)[C@@]1(Cc2ccc(F)cc2)[C@H]2c3cc(C(=O)N4CCCC4)n(CCc4c[nH]c5ccc(OC)cc45)c3C[C@H]2CN1C(=O)c1ccccc1 -7.05%, COC(=O)[C@@]1(Cc2ccc(F)cc2)[C@H]2c3cc(C(=O)N4CCCC4)n(Cc4ccc(S(C)(=O)=O)cc4)c3C[C@H]2CN1C(=O)c1ccccc1 -13.5%, CCC/C=C(\CCC)C(NS(C)(=O)=O)c1ccccc1 (configuration not stated) 8.63%, CCCn1c(C)nc2c(NCCCN(C)C)nc(C)nc21 0.0447%, COC(=O)N1[C@H](Cc2ccccc2)C=C[C@]1(C)C(=O)O -0.927%, COC(=O)N1[C@H](C)C=C[C@]1(Cc1ccccc1)C(=O)O 22.4%, CC1(C(=O)NCc2ccccn2)C=CCN1C(=O)c1ccccc1 (configuration not stated) 1.08%, COCCNC(=O)C1(CC(C)C)C=CCN1C(C)=O (configuration not stated) -0.0271%, C[C@H]1C2=C3C(CC[C@H]4C(OCc5ccc(F)cc5C(F)(F)F)OC[C@](C)([C@@H]34)N(C(=O)OC(C)(C)C)C2)C2COC(=O)OCC21 (some centres not stated) -2.1%, COCCNC(=O)[C@@]1(Cc2ccccc2)C=C[C@@H](C)N1C(=O)OC -4.15%, COC(=O)[C@@]1(Cc2ccc(OC)cc2)[C@H]2c3cc(C(=O)N4CCCC4)n(Cc4nc5ccccc5[nH]4)c3C[C@H]2CN1C(=O)c1ccccc1 -24.2%, COCCNC(=O)[C@H](C)[C@@H]1C[C@@]1(C)[C@@H](NC(=O)OCc1ccccc1)c1ccccc1 5.53%, C[C@@H]1C=C[C@](Cc2ccccc2)(C(=O)NCC2CC2)N1C(=O)c1ccccc1 1.03%, CCCCCCN(C(=O)CCCCCN1C(=O)NC(c2ccc(-c3ccccc3)cc2)C(C(=O)OCc2ccccc2)=C1C)C(C(=O)NCCCC)c1ccc(-c2ccccc2)cc1 (configuration not stated) -0.132%, CNC(=O)[C@@]1(C)C=C[C@@H](Cc2ccccc2)N1C(C)=O 2.47%, CCCC[C@@H]1C[C@H]1C(NC(=O)c1cccnc1)c1ccc(-c2ccccc2)cc1 (some centres not stated) -0.334%, CC(Cc1ccccc1)C(=O)N1CCN(C)CC1 (configuration not stated) 19.1%, COC(=O)[C@@]1(Cc2ccccc2)[C@H]2c3cc(C(=O)N4CCCC4)n(CCN4CNCC4=O)c3C[C@H]2CN1C(=O)c1ccccc1 -10.7%, CC(=O)N1[C@H](Cc2ccccc2)C=C[C@]1(C)C(=O)NCc1ccccn1 -0.892%, CN1[C@H](Cc2ccccc2)C=C[C@]1(C)C(=O)NCC1CC1 -18.5%, CC(=O)N1CC=CC1(CC(C)C)C(=O)O (configuration not stated) -2.5%, CO[C@H]1OC[C@@]2(C)[C@@H]3C4=C(CN2C(=O)OC(C)(C)C)[C@H](C)[C@H](CO)[C@H](CO)[C@H]4CC[C@H]13 -6.23%, C[C@H](CO)NC(=O)[C@H](C)[C@H]1C[C@]1(C)[C@H](NC(=O)OCc1ccccc1)c1ccccc1 -0.592%, CNC(=O)C1(C)C=CCN1C(=O)c1ccccc1 (configuration not stated) 0.879%, C[C@H](CO)NC(=O)[C@H](C)[C@@H]1C[C@@]1(C)[C@@H](NC(=O)OCc1ccccc1)c1ccccc1 0.398%, COC(=O)c1ccc(C(NC(=O)OCc2ccccc2)/C(=C/[C@@H](C)C(=O)NC2CCCCC2)c2cccnc2)cc1 (some centres not stated) -2.16%, COC(=O)N1CC=CC1(C)C(=O)NCC1CC1 (configuration not stated) 3.82%, CC1(C(=O)O)C=CCN1C(=O)c1ccccc1 (configuration not stated) 4.47%, COC(=O)CNC(=O)[C@@]1(Cc2ccccc2)C=C[C@@H](C)N1C(=O)c1ccccc1 -5.52%, CC(Cc1ccccc1)C(=O)N(C)Cc1ccccc1 (configuration not stated) 11.7%, CCCn1c(C)nc2c(NCCO)nc(C)nc21 1.96%, COCCNC(=O)C1(C)C=CCN1C(C)=O (configuration not stated) 1.24%

Target: 3',5'-cyclic-AMP phosphodiesterase 4B (Homo sapiens) (UniProt Q07343)
Sequence (Q07343 whole entry, looked up): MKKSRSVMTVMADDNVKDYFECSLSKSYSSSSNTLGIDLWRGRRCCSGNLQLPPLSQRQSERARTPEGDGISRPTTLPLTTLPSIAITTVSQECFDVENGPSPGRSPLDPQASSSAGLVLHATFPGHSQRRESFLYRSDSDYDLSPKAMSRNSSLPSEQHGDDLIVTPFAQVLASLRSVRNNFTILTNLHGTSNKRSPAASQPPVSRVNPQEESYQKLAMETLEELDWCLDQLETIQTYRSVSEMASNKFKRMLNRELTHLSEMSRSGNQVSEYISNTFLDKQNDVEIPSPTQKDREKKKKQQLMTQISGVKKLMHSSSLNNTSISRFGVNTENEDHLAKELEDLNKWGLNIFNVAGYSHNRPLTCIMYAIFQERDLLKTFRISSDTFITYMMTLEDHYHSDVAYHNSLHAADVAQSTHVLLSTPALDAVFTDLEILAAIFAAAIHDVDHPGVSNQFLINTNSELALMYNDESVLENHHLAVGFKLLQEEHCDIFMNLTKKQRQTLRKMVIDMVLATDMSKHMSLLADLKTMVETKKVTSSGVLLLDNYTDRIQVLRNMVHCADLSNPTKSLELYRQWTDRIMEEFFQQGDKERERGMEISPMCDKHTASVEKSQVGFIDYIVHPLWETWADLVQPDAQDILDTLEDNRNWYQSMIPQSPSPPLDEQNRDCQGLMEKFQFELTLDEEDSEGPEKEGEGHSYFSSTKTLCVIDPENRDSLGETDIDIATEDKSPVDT
Assay: qHTS Assay for Inhibitors of PDE-IV (AID 607; active means well fitted activation curve with a large enough effect in the main read-out, with a control signal flat, not every such curve was filed as active; further: % of control where 0% means no effect)
Conditions: HEK293 ACTOne CNG channel cells, membrane potential fluorescence; series mostly up to 22.9 µM; activation (PDE inhibition): at the top concentration
How it was run: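 HEK293 ACTOne cells with CNG channel (1000/well), endogenous PDE4; membrane potential dye, compounds up to 22.9 uM final. Fluorescence Ex 535/Em 590; RO 20-1724 (100 uM final) as reference.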

Activation (PDE inhibition), inactive:
C=C(CC1([C@@H](NP(=O)(c2ccccc2)c2ccccc2)[C@H]2C[C@@H]2CCCC)CC1)c1ccccc1 14.6%, COC(=O)[C@@]1(Cc2ccc(OC)cc2)[C@@H]2[C@@H](CC(=O)[C@H]2CC(=O)C(=O)N(C)C)CN1C(=O)c1ccccc1 10.5%, COC(=O)[C@@]1(Cc2ccc(F)cc2)[C@H]2c3cc(C(=O)N4CCCC4)n(CCc4c[nH]c5ccc(OC)cc45)c3C[C@H]2CN1C(=O)c1ccccc1 -12.9%, COC(=O)[C@@]1(Cc2ccc(F)cc2)[C@H]2c3cc(C(=O)N4CCCC4)n(Cc4ccc(S(C)(=O)=O)cc4)c3C[C@H]2CN1C(=O)c1ccccc1 -2.84%, CCC/C=C(\CCC)C(NS(C)(=O)=O)c1ccccc1 (configuration not stated) 21.4%, C[C@H]1C2=C3C(CC[C@H]4C(OCc5ccc(F)cc5C(F)(F)F)OC[C@](C)([C@@H]34)N(C(=O)OC(C)(C)C)C2)C2COC(=O)OCC21 (some centres not stated) -1.18%, COC(=O)[C@@]1(Cc2ccc(OC)cc2)[C@H]2c3cc(C(=O)N4CCCC4)n(Cc4nc5ccccc5[nH]4)c3C[C@H]2CN1C(=O)c1ccccc1 8.88%, COCCNC(=O)[C@H](C)[C@@H]1C[C@@]1(C)[C@@H](NC(=O)OCc1ccccc1)c1ccccc1 8.48%, COC(=O)[C@@]1(Cc2ccccc2)[C@H]2c3cc(C(=O)N4CCCC4)n(CCN4CNCC4=O)c3C[C@H]2CN1C(=O)c1ccccc1 3.36%, CO[C@H]1OC[C@@]2(C)[C@@H]3C4=C(CN2C(=O)OC(C)(C)C)[C@H](C)[C@H](CO)[C@H](CO)[C@H]4CC[C@H]13 9.55%, C[C@H](CO)NC(=O)[C@H](C)[C@H]1C[C@]1(C)[C@H](NC(=O)OCc1ccccc1)c1ccccc1 -4.34%, C[C@H](CO)NC(=O)[C@H](C)[C@@H]1C[C@@]1(C)[C@@H](NC(=O)OCc1ccccc1)c1ccccc1 6.15%
